Inconclusive results are not listed. Values without a mark were called inactive. Activity calls are given as the source filed them. Calls come from the whole dose curve.
target: 5-hydroxytryptamine receptor 2A (Homo sapiens) (UniProt P28223); assay: 5-hydroxytryptamine receptor 2A (HTR2A) small molecule agonists, cell-based qHTS assay (AID 1963587); conditions: HTR2A-CHO cells, calcium flux fluorescence, agonist mode; series mostly up to 76.8 µM; activation: at the top concentration; note: nearly all actives have a fitted effect of over 30% in size
From the text: National Center for Advancing Translational Sciences [NCATS]
Division of Preclinical Innovation [DPI]
U.S. Environmental Protection Agency [EPA]
National Institutes of Environmental Health Sciences [NIEHS]
National Toxicology Program [NTP]
U.S. Food and Drug Administration [FDA]
The HTR2A receptor is a subtype of the 5-HT2 receptor that belongs to the serotonin receptor family and is a G protein-coupled receptor (GPCR). The HTR2A-CHO cell line stably expressing human 5-hydroxytryptamine receptor 2A (HTR2A) can be used for screening agonists of interactions between 5-HT2 and its ligands. The HTR2A-CHO calcium flux assay is a homogeneous fluorescence-based assay for detecting the intracellular calcium level using FDSS kinetic plate reader system.
HTR2A-CHO cells were dispensed at 2000 cells/3uL/well in 1536-well black-clear bottom plates using a Multidrop Dispenser. After the assay plates were incubated at a 37 C/5% CO2 incubator for 18 h, 3 uL of Dye Loading Buffer was transferred to the assay plate by a Flying Reagent Dispenser. The assay plates were incubated at 37 C for 1h. For agonist mode, 23 nL of compounds dissolved in DMSO, positive controls or DMSO only was transferred to the assay plate by a pin tool. The fluorescence intensity in the plates was measured using FDSS 7000EX kinetic plate reader for 2 min at 1 sec intervals.
% is set by controls: 0 for no effect and ±100 for the full control effect; potency is the fitted concentration of half-maximal effect.

Sequence of 5-hydroxytryptamine receptor 2A (Homo sapiens) (P28223 whole entry, looked up): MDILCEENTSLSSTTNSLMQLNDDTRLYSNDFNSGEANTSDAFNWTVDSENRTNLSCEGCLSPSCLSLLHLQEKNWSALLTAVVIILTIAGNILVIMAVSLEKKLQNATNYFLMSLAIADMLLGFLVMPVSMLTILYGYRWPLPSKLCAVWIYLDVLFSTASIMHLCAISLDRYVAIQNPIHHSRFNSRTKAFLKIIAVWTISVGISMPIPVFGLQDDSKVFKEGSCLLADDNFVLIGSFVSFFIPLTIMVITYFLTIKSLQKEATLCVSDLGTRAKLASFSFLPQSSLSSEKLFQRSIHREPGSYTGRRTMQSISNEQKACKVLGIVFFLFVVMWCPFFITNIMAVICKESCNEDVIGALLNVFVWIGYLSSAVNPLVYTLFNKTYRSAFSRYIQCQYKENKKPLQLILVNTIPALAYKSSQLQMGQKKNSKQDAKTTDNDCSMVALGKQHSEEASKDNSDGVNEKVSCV

Row | SMILES | activation | Potency
1 | CC(C)c1ccc(C(=O)N=C(N)N)cc1S(C)(=O)=O | -4.32% [at 35.6 µM] | 
2 | CC(C)c1ccc2sc3ccccc3c(=O)c2c1 | 0.413% | 
3 | CCN(CC)CC(=O)Nc1c(C)cccc1C(=O)OC | 6.58% [at 35.6 µM] | 
4 | CCCCC(=O)O[C@]1(C(=O)CO)[C@H](C)C[C@H]2[C@@H]3CCC4=CC(=O)C=C[C@]4(C)[C@@]3(F)[C@@H](O)C[C@@]21C | -5.65% [at 35.6 µM] | 
5 | CC(C)(O)CCCC1=CCC(C=O)CC1 (stereo not given) | -0.661% | 
6 | C/C(=N/NC(=O)c1ccncc1)C(=O)O | -0.16% [at 35.6 µM] | 
7 | O=C(Nc1cccc2c(=O)cc(-c3nn[nH]n3)oc12)c1ccc(OCCCCc2ccccc2)cc1 | -13.2% [at 35.6 µM] | 
8 | Cc1cc(C)n(CO)n1 | 3.3% | 
9 | O=C(Nc1ccc2c(O)c(N=Nc3ccc(N=Nc4ccc(S(=O)(=O)O)cc4)cc3)c(S(=O)(=O)O)cc2c1)c1ccccc1 | -1.98% | 
10 | C=CCn1c(=O)n(CC=C)c(=O)n(CC=C)c1=O | -2.33% | 
11 | Clc1cc(Cl)c(Cl)nc1Cl |  | 24.6 µM (active)
12 | O=C1c2ccccc2S(=O)(=O)N1CCCCN1CCN(c2ncccn2)CC1 | -2.48% [at 35.6 µM] | 
13 | COC(=O)C(C)O (stereo not given) | -1.13% | 
14 | O=c1[nH]ncc2ccccc12 | -2.26% | 
15 | CCn1nc(Cc2ccccc2)cc1C1CCN(C[C@H]2C[C@H](N(C)[C@@H](C(=O)O)C(C)C)C[C@@H]2c2cccc(F)c2)CC1 | -0.602% | 
16 | Cc1ccnc(N)c1 | -1.46% | 
17 | O=C1CC2(CCCC2)CC(=O)N1 | -0.401% [at 35.6 µM] | 
18 | CCO[Si](C)(CCCOCC1CO1)OCC (stereo not given) | 1.17% | 
19 | O=C1CCCN1CCO | 2% | 
20 | CCCCCCCCCCOC(C)=O | -2.29% | 

Row | SMILES | activation | Potency
21 | O=C(CN1CCN(Cc2ccc3c(c2)OCO3)CC1)N1c2ccccc2Sc2ccccc21 | 9.45% [at 35.6 µM] | 
22 | CCN(CCC#N)c1ccc(N=Nc2ccc([N+](=O)[O-])cc2)cc1 | 11.7% | 
23 | C#CC(O)CCCCC (stereo not given) | -1.97% | 
24 | O=C(O)Cc1csc(-c2ccc(Cl)cc2)n1 | -5.14% [at 35.6 µM] | 
25 | Brc1c2ccccc2cc2ccccc12 | -3.85% | 
26 | O=C(OCC1CO1)C1CCCCC1C(=O)OCC1CO1 (stereo not given) | -1.33% | 
27 | O=C1c2cccc(O)c2C(=O)c2c(O)cc(CO)cc21 | -5.18% | 
28 | CN(C)CCOCCN(C)CCO | -0.539% | 
29 | O=C(O)c1cc(C(=O)O)c(C(=O)O)cc1C(=O)O | -0.828% | 
30 | C/C=C/C=C/CCCCCCCO | 0.278% | 
31 | Cn1cccc1 | -0.96% | 
32 | C=C(C)C(=O)OCC1CCCO1 (stereo not given) | -3.99% | 
33 | Cc1c(NC(C)C)c(=O)n(-c2ccccc2)n1C | 0.445% [at 35.6 µM] | 
34 | S=C1NC=NC2N=CNC12 (stereo not given) | -0.824% | 
35 | C=Cc1ccccc1 | 0.121% | 
36 | COc1ccc(C(=O)Nc2nc3ccccc3c(NCc3ccccc3)c2C#N)cc1 | -1.48% | 
37 | CCCCCCCCCCCC(=O)Cl | -6.48% | 
38 | CNc1c2c(nn1C)CCCC2 | 4.33% [at 35.6 µM] | 
39 | O=C(O)c1cc(Cl)cc(Cl)c1O | -2.93% | 
40 | CCCCCCCCCCc1ccccc1 | 0.017% | 
